Hit rate of the full screen: of about 1,200 compounds, about 210 (18%) were called active. Cut-off read from the data, not from the text of the source: active = inhibition above about 30%; inactive = the rest. Only a sample is shown.
Assay: fluorescence readout artefact check – biochemical, HTRF, uHTS, artefact control for SUMOylation inhibitor project, confirmation (AID 2069)
Conditions: HTRF interference counterscreen, at 35 µM, hits give high values

| SMILES | inhibition |
| --- | --- |
| O=[N+]([O-])c1ccc(C2Nc3cccc4cccc(c34)N2)cc1 | -5.1% (inactive) |
| O=C(N/N=C/c1ccccc1)c1ccc(CN2C(=O)c3cccc4cccc2c34)cc1 | 38.8% (active) |
| O=C(O)c1ccc(C(=O)Nc2cccc3ccccc23)c(C(=O)O)c1 | 4.4% (inactive) |
| Cc1[nH]n(-c2ncc(-c3ccccc3)s2)c(=O)c1C(c1ccc(Cl)cc1)C(C#N)C#N (stereo unspecified) | -20.6% (inactive) |
| CC1=NN(c2ccccc2)C(=O)/C1=C\c1cn(CCC#N)nc1-c1ccc(Cl)cc1 | -15.8% (inactive) |
| O=C(Nc1ccc2oc(=O)ccc2c1)c1ccc(-c2cccc(Cl)c2)o1 | 12.1% (inactive) |
| Cc1[nH]n(-c2ccccc2)c(=O)c1C(C[N+](=O)[O-])c1ccc(Br)cc1 (stereo unspecified) | -5.3% (inactive) |
| O=C1NC(=Nc2ccc3ccccc3c2)S/C1=C/c1ccco1 | 9.5% (inactive) |
| Cc1nnc(N/N=C\c2ccc(-c3ccccc3[N+](=O)[O-])o2)n1N | 16% (inactive) |
| O=C(NCc1ccccc1)Nc1cccn(Cc2ccccc2)c1=O | -6.8% (inactive) |
| C=CCn1c(N)c(C(=O)NCC2CCCO2)c2nc3ccccc3nc21 (stereo unspecified) | 42.5% (active) |
| O=C1C=C(O)c2c(O)cccc2C1=O | -24.9% (inactive) |
| Fc1cccc(-n2c(-c3cccs3)nc3nc4ccccc4nc32)c1 | 30.1% (active) |
| COc1ccc2oc(=O)c(/C(C)=N/NC(=O)c3ccncc3)cc2c1 | 18.8% (inactive) |
| Oc1ccc(N=Cc2ccc(OCc3ccccc3)cc2)cc1 | -5.35% (inactive) |
| Cc1cccn2c(=O)c3cc(C#N)c(=NC(=O)c4ccco4)n(Cc4ccco4)c3nc12 | 23.1% (inactive) |
| Cc1ncc(CO)c(/C=N/NC(=O)c2cc(O)c(O)c(O)c2)c1O | 0.4% (inactive) |
| Nc1ccc2c(c1)C/C(=C/c1ccco1)C2=O | 62.9% (active) |
| O=C(c1cccn2c(=O)c3cc(Cl)ccc3nc12)N1CCOCC1 | 44.6% (active) |
| CCCC(=O)Nc1ccc2oc(-c3cncc(Br)c3)nc2c1 | 19.6% (inactive) |
| CCN(C(=S)Nc1cc(S(=O)(=O)N2CCOCC2)ccc1Cl)c1cccc2ccccc12 | -26.1% (inactive) |
| Cc1ccc(NC2=CC(=O)CC(c3ccco3)C2)c(N)c1 (stereo unspecified) | 1% (inactive) |
| CC(=O)Nc1cccc(NC(=S)Nc2cccc3ccccc23)c1 | -2.65% (inactive) |

| SMILES | inhibition |
| --- | --- |
| Nc1c(N2CCCC2)cc(Cl)c2nonc12 | 22.4% (inactive) |
| CCc1cc(=O)oc2c3c(cc(OCC(=O)NCCCCCC(=O)O)c12)OC(C)(C)CC3 | 29.8% (inactive) |
| O=C(Nc1cccc2nsnc12)c1ccc(-c2cccc(Cl)c2)o1 | 25.9% (inactive) |
| CC(NC(=O)OC(C)(C)C)C(=O)Oc1ccc2ccc(=O)oc2c1 (stereo unspecified) | 25.8% (inactive) |
| Cc1ccc(/C=N/NC(=O)c2cccc(S(=O)(=O)Nc3cccc(Cl)c3)c2)o1 | 9.55% (inactive) |
| Cc1cc(NC(=O)CSc2nnc(Nc3ccccc3C)s2)no1 | -1.2% (inactive) |
| Cc1ccc(NC2=CC(=O)C(=O)c3ccccc32)cc1 | -12.4% (inactive) |
| COc1ccc(Cc2n[nH]c(=S)n2NC(=O)Nc2ccc(C)cc2)cc1 | 20.8% (inactive) |
| CCOc1ccccc1Oc1c(C)oc2c(CN3CCN(C)CC3)c(O)ccc2c1=O | 40.3% (active) |
| CN(C)c1cc(N/N=C/c2ccc(Cl)cc2)nc(N(C)C)n1 | 7% (inactive) |
| C=CCOc1c(Cl)cc(CNc2ccc3[nH]c(=O)[nH]c3c2)cc1OC | -12.6% (inactive) |
| O=C(Nc1cccc2nsnc12)c1ccc(-c2ccc(Br)cc2)o1 | 22.6% (inactive) |
| NNC(=O)c1oc2nc(-c3cccs3)cc(-c3ccco3)c2c1N | 12.8% (inactive) |
| CCc1c(C)c2cc(Cl)c(O)c(CN(C)C)c2oc1=O | 37.2% (active) |
| CC(NC(=O)Nc1ccc(O)cc1)(C(F)(F)F)C(F)(F)F | 1.45% (inactive) |
| Cc1ccc(S(=O)(=O)c2cc3c(=O)n4ccccc4nc3n(Cc3ccco3)c2=N)cc1C | 9.75% (inactive) |
| CCOC(=O)c1nn(-c2ccc3c(c2)CCN3C(C)=O)cc1O | 48.8% (active) |
| CCc1ccccc1NC(=O)Nc1cccn(Cc2ccccc2F)c1=O | -9.65% (inactive) |
| O=c1c2ccccc2nc(COc2ccccc2)n1/N=C/c1cc([N+](=O)[O-])ccc1O | -7.1% (inactive) |
| COc1cc(/C=C2\C(=O)N(c3ccc(S(N)(=O)=O)cc3)N=C2C)ccc1OC(=O)c1ccco1 | 19.1% (inactive) |
| O=C(/C=C/c1ccco1)NC(=S)Nc1cc(-c2nc3ccccc3s2)ccc1Cl | 3.15% (inactive) |
| COC1=C(Nc2ccccc2)C(=O)c2ccccc2C1=O | -14.2% (inactive) |
| O=C(Nc1ccc(Cl)c(Cl)c1)Nn1cnnc1 | 41.3% (active) |

| SMILES | inhibition |
| --- | --- |
| Cc1ccc(/C=C2/SC(=S)N(c3ccc(S(=O)(=O)Nc4nccs4)cc3)C2=O)cc1 | -9.3% (inactive) |
| O=C(CC1Nc2cccc3cccc(c23)NC1=O)Nc1ccccc1 (stereo unspecified) | -22.9% (inactive) |
| CCCCCc1c2c(cc(O)c1C(=O)O)OC(=O)c1c(cc(OC)cc1C(=O)CCCC)O2 | 11.2% (inactive) |
| CCCCCCC#Cc1cncc(C(=O)NNC(=O)Nc2cc(Cl)cc(Cl)c2)c1 | -17% (inactive) |
| C/C(=N\OCc1nc2ccccc2c(=O)n1/N=C/c1cc(C)cc([N+](=O)[O-])c1O)c1ccccc1 | -17% (inactive) |
| COc1ccc(C2C3=C(CCCC3=O)Nc3c(-c4ccccc4)c(C)nn32)cc1 (stereo unspecified) | 46.6% (active) |
| COc1ccc(NC(=S)Nc2ccc3nccnc3c2)cc1 | 8.85% (inactive) |
| CN(c1ccccc1)c1cc(=O)[nH]c(=O)[nH]1 | 0.55% (inactive) |
| Cc1cc(-c2csc(N)n2)c(C)n1Cc1ccco1 | -4.05% (inactive) |
| CC(C)(C)OC(=O)c1c(N)n(CCCN2CCCC2=O)c2nc3ccccc3nc12 | 41.4% (active) |
| Cc1ccc(-c2[nH]ncc2/C=N/n2c(C)nc3ccccc3c2=O)cc1 | -0.85% (inactive) |
| Oc1ccc(C2Nc3cccc4cccc(c34)N2)c(O)c1 | -3.25% (inactive) |
| O=[N+]([O-])c1cc(C=Nc2cccc3c(O)cccc23)ccc1Cl | -17.1% (inactive) |
| Oc1ccc(/C=N/Nc2cc(N3CCCC3)nc(N3CCCC3)n2)cc1 | 6.25% (inactive) |
| Cc1[nH]n(-c2ccccc2)c(=O)c1/C=N/N(C)c1ccccc1 | -31.9% (inactive) |
| COc1cccc(NC(=S)Nc2cccc3ccccc23)c1 | 2.35% (inactive) |
| N#CC1=C(N)Oc2n[nH]c(-c3cccs3)c2C1c1ccoc1 (stereo unspecified) | -10.8% (inactive) |
| CN(C)c1cccc(C(=O)OCc2cc(=O)oc3cc(O)ccc23)c1 | 3.4% (inactive) |
| Fc1ccc(-c2ccnc3nc(N4CCOCC4)nn23)cc1 | 32.5% (active) |
| [O-]/C(=C(\C(=S)Nc1cccc2ccccc12)[n+]1ccccc1)c1ccc(Cl)s1 | -8.3% (inactive) |
| O=C1CC(N2CCOCC2)=NN1c1ccc([N+](=O)[O-])cc1 | -12.8% (inactive) |
| CCN1C(=O)c2cccc3c(N)ccc1c23 | -24.4% (inactive) |
| Cc1cc(=O)n2[nH]c(N)c(N=Nc3ccccc3)c2n1 | -13.8% (inactive) |

| SMILES | inhibition |
| --- | --- |
| CCOC(=O)C1CCN(C2=C(NS(=O)(=O)c3ccc(Br)cc3)C(=O)c3ccccc3C2=O)CC1 | -7.95% (inactive) |
| O=c1oc(-c2cccs2)nc2sc3c(c12)CCC3 | 40.5% (active) |
| O=C(NC1(O)C(=O)c2ccccc2C1=O)c1c(Cl)cccc1Cl | 50.4% (active) |
| Cc1ccc(C(=O)Nc2sc3c(c2C(=O)NCc2ccco2)CCCC3)cc1 | 29.9% (inactive) |
| CCCC(=O)NC(=S)Nc1cccc2c(O)cccc12 | 11.1% (inactive) |
| COC(=O)c1cc2c(C)[nH]c(C)c2cc(C(=O)OC)c1=O | 3.75% (inactive) |
| Cc1ccccc1NC(=O)CN1C(=O)S/C(=C\c2ccc(-c3cc(C(=O)O)ccc3C)o2)C1=O | 28.9% (inactive) |
| CCOC(=O)N1CCN(C2=C(NS(=O)(=O)c3ccc(NC(C)=O)cc3)C(=O)c3ccccc3C2=O)CC1 | -27.3% (inactive) |
| CN(C)CCNS(=O)(=O)c1ccc2c3c(cccc13)C(=O)N2 | 60.6% (active) |
| COCCCn1c(C(=O)N2CC(C)OC(C)C2)cc2c(=O)n3ccccc3nc21 (stereo unspecified) | 46.4% (active) |
| COc1cc(=O)n(C)c2c(OCC3OC(C)(C)OC3(C)C)cccc12 (stereo unspecified) | 2.3% (inactive) |
| O=C(CSc1nnc(SCc2ccc(Cl)cc2)s1)N/N=C/c1c[nH]c2ccccc12 | 9.75% (inactive) |
| O=C(NCCNc1ccc2ccccc2c1)c1cccn2c(=O)c3sccc3nc12 | 5.05% (inactive) |
| O=C(N/N=C/c1ccc([N+](=O)[O-])o1)c1cc(-c2ccc(-c3ccccc3)cc2)nc2ccccc12 | 4.6% (inactive) |
| CC1CCCN(c2nc3ccccc3nc2C(C#N)S(=O)(=O)c2ccccc2)C1 (stereo unspecified) | 11.8% (inactive) |
| Cn1c(-c2ccc(C=O)s2)nc2ccccc21 | 49.1% (active) |
| Cc1oc2c(c(C)cc3oc(=O)c(CC(=O)NCC(=O)NCC(=O)O)c(C)c32)c1C | 52.3% (active) |
| Nc1cccc2cnccc12 | 3.2% (inactive) |
| CCOC(=O)COc1nc(-c2ccco2)cc(-c2ccco2)c1C#N | 22.2% (inactive) |
| Brc1ccc(OCCN2CCOCC2)cc1 | -8.15% (inactive) |
| CN(C(=S)Nc1cccnc1)c1ccc(O)cc1 | 5.3% (inactive) |
| COc1cccc(C(=O)Nc2cccc(C(=O)NC3=NN(c4c(Cl)cc(Cl)cc4Cl)C(=O)C3)c2)c1 | -11.8% (inactive) |

Reference: PubChem BioAssay AID2069 (Sanford-Burnham Center for Chemical Genomics, 2009)
